In article PMC4336329 (PLoS ONE, 2015):
The whole screen tested about 310,000 compounds, of which about 14,000 (4.5%) showed an effect of 50% or more. The effect is printed as a negative number. The list comes from a sample in which strong results are over-represented; it also holds similar structures and randomly drawn compounds.

biological target: human ether-à-go-go-related gene (hERG) potassium channel (human, UniProt Q12809); test: primary screen, population patch clamp on CHO cells stably expressing hERG; higher = less effect of the substance
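Also: peak tail current of the secondary pulse compared with the same well before compound.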

Chain of human ether-à-go-go-related gene (hERG) potassium channel (Q12809 whole entry, looked up): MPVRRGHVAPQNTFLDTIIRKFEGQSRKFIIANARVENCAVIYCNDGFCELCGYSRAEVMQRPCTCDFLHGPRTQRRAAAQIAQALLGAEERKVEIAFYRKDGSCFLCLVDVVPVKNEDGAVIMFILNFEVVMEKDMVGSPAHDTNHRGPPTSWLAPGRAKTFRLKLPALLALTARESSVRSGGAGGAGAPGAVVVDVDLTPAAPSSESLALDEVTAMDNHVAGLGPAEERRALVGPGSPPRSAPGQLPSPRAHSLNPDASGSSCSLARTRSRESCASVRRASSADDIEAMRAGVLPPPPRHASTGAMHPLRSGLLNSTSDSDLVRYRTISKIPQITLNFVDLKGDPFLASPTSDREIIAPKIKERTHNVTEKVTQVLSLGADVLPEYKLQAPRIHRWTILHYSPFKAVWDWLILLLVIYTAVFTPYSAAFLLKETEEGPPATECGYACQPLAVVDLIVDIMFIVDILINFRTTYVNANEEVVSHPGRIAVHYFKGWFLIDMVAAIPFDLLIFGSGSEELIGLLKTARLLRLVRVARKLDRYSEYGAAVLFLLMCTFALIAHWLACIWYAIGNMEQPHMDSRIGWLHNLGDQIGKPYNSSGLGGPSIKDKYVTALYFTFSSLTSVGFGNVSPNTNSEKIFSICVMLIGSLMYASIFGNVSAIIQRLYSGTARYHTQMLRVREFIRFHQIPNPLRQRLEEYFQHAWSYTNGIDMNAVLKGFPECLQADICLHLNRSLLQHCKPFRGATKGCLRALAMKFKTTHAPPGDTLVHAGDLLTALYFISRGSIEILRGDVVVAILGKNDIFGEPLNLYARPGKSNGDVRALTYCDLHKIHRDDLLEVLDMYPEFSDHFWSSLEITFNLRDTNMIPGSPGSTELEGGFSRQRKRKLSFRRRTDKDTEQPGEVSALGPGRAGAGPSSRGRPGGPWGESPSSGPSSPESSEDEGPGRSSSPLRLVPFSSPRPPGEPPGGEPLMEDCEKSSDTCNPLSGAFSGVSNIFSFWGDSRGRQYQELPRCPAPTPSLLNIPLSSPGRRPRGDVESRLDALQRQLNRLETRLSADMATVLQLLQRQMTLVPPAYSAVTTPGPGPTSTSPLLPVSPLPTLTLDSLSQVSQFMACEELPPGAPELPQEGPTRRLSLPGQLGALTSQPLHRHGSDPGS

SMILES | hERG current change (%, negative = inhibition) at 10uM [%]
COC(=O)CSc1nnc(C)c(=O)[nH]1 | 2
CCCN1CCC(N(CCc2ccccc2)Cc2ccccc2)CC1 | -72.2
COc1ccc(CCC(=O)N2CCN(c3ccccc3)CC2)cc1OC | 14
O=C1CN(c2ccc(Cl)cc2)C2(CCCCC2)S1 | 4.49
CCN1CCN(C(=S)c2ccc([N+](=O)[O-])cc2)CC1 | -36.9
Cl.O[Si](CCCN1CCCCC1)(c1ccc(F)cc1)C1CCCCC1 (centres unmarked) | -54.3
Cc1ccc2c(C)c(C(=O)Nc3ccc(S(N)(=O)=O)cc3)oc2c1C | 31.2
Cc1nc2nc(SCC(=O)Nc3cccc(F)c3)[nH]c2cc1Br | 23.2
COC(=O)c1ccc(COC(=O)CNC(=O)c2ccco2)cc1 | 17.3
Clc1cccc(Cl)c1CSc1nnc(CN2CCOCC2)n1-c1ccccc1 | -28.9
CCOC(=O)c1cccc(NC(=O)/C(=C\c2ccccc2)NC(=O)c2ccccc2Cl)c1 | 3.62
CCOC(=O)N1CCC(N2CCCC(C(=O)c3cc(C)c(OC)c(C)c3)C2)CC1 (centres unmarked) | -57.3
O=C1N(Cc2cccnc2)C[C@@H]2C[C@@H](c3ccccc3C#Cc3ccccc3)N3CCC[C@@]123 | -69.5
Cc1cc(Nc2ccc(Cl)cc2)n2nnnc2n1 | 7.83
O=C(O)CCCCCNC(=O)c1ccccc1 | 8.89
CN(C)CCCN(C(=O)c1ccc(S(=O)(=O)N2CCCCCC2)cc1)c1nc2c(F)cc(F)cc2s1.Cl | -69.6
COc1ccc([N+](=O)[O-])cc1NCc1ccccc1.O=C(O)C(=O)O | 2.96
C/C=C/c1ccc(OCC(=O)Nc2ccc(C(N)=O)cc2)c(OC)c1 | 7.23
C/C(=N/n1cnnc1)c1cccnc1 | -0.855
CCOc1ccc(CN(C)CC(O)COC(c2ccc(OC)cc2)c2ccc(OC)cc2)cc1 (centres unmarked) | -77.4

SMILES | hERG current change (%, negative = inhibition) at 10uM [%]
O=C(NCCSCc1ccccc1)c1ccc(Cl)c(S(=O)(=O)N2CCOCC2)c1 | -50
CCn1cc(C(=O)NCc2ccncc2)c(=O)c2cc(F)c(N3CCN(C(=O)c4ccco4)CC3)cc21 | -66.4
O=C(O)C(=O)O.c1csc(-c2nnc(N3CCCCCC3)c3ccccc23)c1 | -20.9
OCCOCCNc1ncnc2c1c(-c1ccccc1)cn2-c1ccccc1 | -50.6
CSCC(=O)N1CCCC(N2CCN(c3ccc(F)cc3)CC2)C1 (centres unmarked) | -22.9
CN1CCN(c2ccc(Cl)cc2NC(=O)c2ccc([N+](=O)[O-])cc2)CC1 | -10.6
CN(CC(=O)Nc1ccccc1Br)C(=O)CN1CCN(c2ccccc2Cl)CC1 | -29.6
O=S1(=O)c2cccc3cccc(c23)N1Cc1nnc(-c2ccccc2Br)o1 | -9.83
CC(=O)n1cc([C@H]2C=C(C(=O)N3CCN(Cc4ccccc4)CC3)O[C@@H](OCc3ccc(CO)cc3)C2)c2ccccc21 | -24
COCc1ccc(CN2CCC(N3CCC(C(=O)N4CCCC4)CC3)CC2)o1 | 8.86
COc1ccc(-c2cnc(N)n2CC2CCCO2)cc1 (centres unmarked) | -5.53
Cc1ccc(OC(=O)c2cncc(Br)c2)c(C)c1 | 16
COc1ccc(NC(=O)N2CCN(c3cccc(C(F)(F)F)c3)CC2)cc1OC | -1.73
Cc1cccc(C)c1OCC(=O)Nc1cccc(S(=O)(=O)N2CCCC2)c1 | 3.77
CCN(CC)S(=O)(=O)c1ccc(C)c(NC(=S)N2CCN(C/C=C/c3ccccc3)CC2)c1 | -2.74
O=C(COC(=O)c1ccccc1C(=O)N1CCN(c2ccc(F)cc2)CC1)NCc1ccccc1 | -73.6
CCc1nn2c(=O)cc(COC(=O)c3ccc(SC)cc3OC)nc2s1 | -18.7
Cc1c(C(=O)Nc2c(C)n(C)n(-c3ccccc3)c2=O)oc2ccccc12 | 15.8
Cc1ccc(Cl)cc1N1CCN(C(=O)C2(S(=O)(=O)c3ccc(Cl)cc3)CC2)CC1 | -6.38
CCOc1ccc(NC(=O)CN(C)CC(=O)NC(C)c2ccccc2)cc1OCC (centres unmarked) | 6.58

SMILES | hERG current change (%, negative = inhibition) at 10uM [%]
CCOC(=O)N1CCC(Nc2c(NCCCN(CC)Cc3ccccc3)c(=O)c2=O)CC1 | 6.06
O=C(NCCCN1CCOCC1)c1ccc2nc(Cc3cccc(Cl)c3)oc2c1 | -7.7
CN(Cc1cccs1)c1ncnc2sccc12 | -28.8
CCC(c1nnnn1CS(=O)(=O)c1ccc(C)cc1)N1CCN(c2nc3ccccc3s2)CC1 (centres unmarked) | -4.38
O=C(NNC(=O)c1nn(-c2ccc(F)cc2)ccc1=O)c1ccccc1Cl | -5
O=C1c2ccccc2C(=O)N1CCCCSc1nnc2c(Cl)cc(Cl)cn12 | -80.2
COc1ccc(-c2cc(C#N)nc(N3CCN(C)CC3)n2)cc1 | -42.5
COc1cccc(CNC(=O)C2CSC3(C)CCC(=O)N23)c1 (centres unmarked) | 6.82
Cc1cc(C(=O)CSc2nc(N)cc(=O)[nH]2)c(C)n1-c1ccc(OC(F)F)cc1 | -1.41
C/C(=N/Nc1ccnc2cc(Cl)ccc12)c1ccc(O)cc1 | -6.2
Cc1ccc(-c2csc(NC(=O)c3ccno3)n2)cc1 | 2.72
O=C(Nc1ccc(-c2nc3ccccc3[nH]2)cc1)c1ccco1 | -18.4
CCOC(=O)c1[nH]ncc1CN1CCN(Cc2ccc(C)cc2)C(CCO)C1 (centres unmarked) | -38.8
CCC1=C([N+](=O)[O-])C(c2ccc3c(c2)OCO3)NC(=O)N1 (centres unmarked) | 16
O=C1N(Cc2cccc(Cl)c2)C[C@@H]2C[C@@H](c3c[nH]c4ccccc34)N3CCC[C@@]123 | -74.8
CCOc1ccc(-c2nc(CSCC(=O)NCCN3CCOCC3)c(C)o2)cc1 | 11.3
COc1ccc(N2CCN(CC(=O)c3ccccc3)CC2)cc1 | 11
O=C(CN1C(=O)C2CC=CCC2C1=O)N1CCN(c2ccc([N+](=O)[O-])cc2)CC1 (centres unmarked) | -71.6
C=CCN(c1ccccc1C(=O)O)S(=O)(=O)c1ccc(NC(=O)OC)cc1 | 4.39
